# From PubChem BioAssay (NCI)
# About 83,000 compounds went through this panel and 20% of them were active in at least one assay; those are over-represented in the sample as a whole.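 In brief: 96-well plates, 48 h treatment, single concentration, percent growth endpoint.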 Unmarked numbers belong to inactive results. Active and inactive are the calls of the source. The calls were made as follows: active = growth percent below 10; inactive = the rest.
# How the values were obtained:
# Test in all cases: NCI-60 one-dose screen, 48 h (100 = growth as untreated, 0 = no growth, -100 = all killed)
# Conditions in all cases: 10 µM
# [1] = system: SK-MEL-2 melanoma
# [2] = system: EKVX NSCLC
# [3] = system: UO-31 renal
# [4] = system: TK-10 renal
# [5] = system: ACHN renal
# [6] = system: CAKI-1 renal
# [7] = system: A498 renal
# [8] = system: CCRF-CEM leukemia
# [9] = system: MOLT-4 leukemia
# [10] = system: SN12C renal
SMILES,growth [1],growth [2] [%],growth [3],growth [4],growth [5],growth [6],growth [7],growth [8],growth [9],growth [10]
COCCOC(=O)NC(=O)Nc1ccc(C(=O)c2ccc(Cl)cc2)cc1,27.6%,31.4,40.3%,53.2%,42.7%,32.8%,19.3%,18.5%,32.7%,–
c1ccc(C2CCCCC2)c(OCCCCCN2CCNCC2)c1,82%,67.4,66.6%,83.2%,53.3%,66.2%,52.4%,27.1%,33.5%,–
C#CCNCCN1C(=O)c2ccc3c4c(ccc(c24)C1=O)C(=O)N(CCNCC#C)C3=O,58.6%,55.7,29.5%,51.7%,22.9%,49.8%,94.1%,40.2%,20%,–
CCC(CCNc1cc(OC)cc2cccnc12)CN1C(=O)c2ccccc2C1=O (configuration not stated),108%,95.5,94.7%,119%,102%,92.8%,117%,99.3%,108%,–
CCN(CC)CCOC(=O)c1ccc(NC(=O)Nc2cccc(Cl)c2)cc1,94.7%,99.2,92.5%,96.1%,108%,96.8%,79.5%,-4.69% (active),84.9%,–
CC(CNC(Cc1ccccc1)c1ccccc1)NC(Cc1ccccc1)c1ccccc1 (configuration not stated),73.3%,26.8,37.6%,60.6%,47.7%,15.6%,74.5%,35.2%,14.9%,–
Cc1nc2ccc(-n3c(-c4ccc(Cl)cc4)nc4ccccc4c3=O)cc2n1Cc1ccccc1,96.5%,90.1,59%,111%,91.9%,81.3%,89.7%,80.2%,84.1%,–
O=C1CC(c2cccc(-c3cccnc3)c2)=Nc2ccc(Br)cc2N1,49.5%,36.9,41.9%,-9.34% (active),27.5%,49.9%,-4.26% (active),50.8%,27.1%,–
CCN(CC)CCOC(=O)c1ccc(N=Nc2ccc(O)c(OC)c2)cc1,87.8%,99.2,87.8%,87.2%,105%,97.4%,80.8%,99.5%,93.8%,–
O=C(/C=C/c1ccc(Cl)cc1)c1ccc(Br)cc1,104%,97.2,90%,81.2%,104%,101%,-44.1% (active),110%,97.7%,–
CCCCCC(CCC)COC(=O)c1ccc(OC)cc1 (configuration not stated),96%,100,85.8%,95.6%,106%,92.3%,109%,75.3%,100%,–
COc1cccc(C(=O)N(c2ccc(F)c(F)c2)C(C(=O)NC(C)(C)C)c2cc3c(C)cc(C)cc3nc2Cl)c1 (configuration not stated),77.1%,54.5,48.5%,70.5%,59.4%,42.9%,59.8%,53.8%,43.8%,–
Cc1ccc(-n2c(-c3cc4c([nH]c5ccccc54)c(-c4cccc(O)c4)n3)n[nH]c2=S)cc1,-48.1% (active),19.4,30.9%,24.9%,32.6%,7.33% (active),-40% (active),7.56% (active),0.747% (active),–
O=C1CC[C@@H](C(=O)N[C@H]2CSSC[C@@H](C(=O)N/C=C/c3ccc(O)cc3)NC(=O)[C@H](Cc3ccccc3)NC(=O)[C@@H]3CCCN3C(=O)[C@@H]3CCCN3C2=O)N1,93.5%,95,101%,94.8%,100%,96.5%,108%,68%,88.9%,–
S=c1c2ncccc2c(-c2ccccn2)nn1Cc1ccccn1,92.1%,99.3,82.2%,99.5%,104%,92.1%,134%,84.2%,93.3%,–
O=C(CSc1nnc(-c2ccc(Cl)cc2)o1)c1ccccc1,104%,102,98.1%,97.5%,101%,99.3%,106%,94.3%,104%,–
COc1ccc(/C=C2\SC(=S)N(CCCN3CCOCC3)C2=O)c(OC)c1,99%,–,86.8%,104%,98%,94.4%,102%,75.7%,94.4%,93.8%
CN(C)CCCN1c2ccccc2Sc2ccc(C(F)(F)F)cc21,-16.3% (active),43.4,18.7%,25%,–,22.4%,62.8%,16.5%,6.88% (active),–
COc1ccc(-c2nnc(SC/C(=N\O)c3ccccc3)o2)cc1,102%,95.8,97.1%,107%,101%,–,80.8%,88.9%,80.4%,–
CCc1nn2c(-c3ccccc3)c(-c3cc(OC)c(OC)c(OC)c3)nc2s1,37.9%,–,57.6%,82.2%,85.8%,69.4%,62.5%,70.9%,72.4%,88.1%
C#CCNCCCN1C(=O)c2ccc3c4c(ccc(c24)C1=O)C(=O)N(CCCNCC#C)C3=O,-21.5% (active),–,-62.1% (active),-11.3% (active),-33.1% (active),-77.9% (active),-96.2% (active),-0.672% (active),-13.1% (active),-97.7% (active)
CN(C1c2ccccc2Oc2ccccc21)S(=O)(=O)c1cc(Cl)ccc1Cl,42.9%,57.7,49.5%,69%,53.4%,54.2%,–,42.7%,43.3%,–
CC(C)(C)c1ccc(OCCCCCCN2CCNCC2)cc1,82%,69.9,72.8%,90.8%,70.6%,–,–,12%,31.3%,–
OC(CNC1CCCC1)Cn1c2ccccc2c2ccccc21 (configuration not stated),48.9%,–,12.3%,29.2%,15.1%,31.8%,58%,4.28% (active),-13.9% (active),50.7%
CCCCCC(=O)N1c2ccccc2NC2=C(C(=O)CC(c3ccc(OC)c(OC)c3)C2)C1c1ccc(C(F)(F)F)cc1 (configuration not stated),47.8%,–,44.9%,64.4%,58.3%,65.6%,57.2%,43.5%,37%,62%
COc1ccc2oc(=O)cc(C(c3ccc[nH]3)c3ccc[nH]3)c2c1,5.1% (active),32.7,16.9%,26.4%,17.3%,15.2%,–,11.3%,6.26% (active),–
CCOC(=O)Cn1nnc(-c2ccc(OCc3ccccc3F)cc2)n1,100%,–,58%,105%,84.6%,76.5%,40.9%,92.4%,90%,98.2%
CCn1nc(-c2ccccn2)c2cccnc2c1=S,88.2%,59.9,77.3%,89.9%,89.4%,86.6%,–,31.5%,57.5%,–
CS(=O)(=O)Nc1ccc([N+](=O)[O-])cc1Oc1ccccc1,125%,87.6,81.5%,117%,–,78.7%,92%,85.5%,84.8%,–
Cc1ccc(/C(CS(=O)(=O)c2ccc(C)cc2)=N\O)cc1,104%,–,93%,82.7%,91.7%,92.4%,92.2%,86.7%,102%,89.3%
